Screens: PubChem BioAssay, National Center for Advancing Translational Sciences (NCATS)
This is a sample that favours compounds with a hit; in the whole collection about 3.8% have one here.
ATXN viability = cell viability loss in ATXN counter-screen | S2 cells (HEK-293 line with an ATXN2-luciferase reporter) viability, CellTiter-Fluor protease fluorescence, 24 h | Potency, µM (doses to about 56.7 µM), usual class: cytotoxic | 400,000 compounds, 0.49% hits; also: nearly all actives have a fitted effect of over 40% in size
HT1080-NT tox = kills 2HG-producing HT-1080-NT fibrosarcoma cells. HT-1080-NT fibrosarcoma viability, CellTiter-Glo ATP luminescence, 48 h. Potency, µM (titrated, usually from 46.1 µM), most hits filed as cytotoxic. 360,000 compounds, 1.6% hits. AID 686970;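 also: NT is the 2HG producing partner of a matched IDH1 knockdown line; nearly all actives have a fitted effect of over 55% in size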
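Toxicity toward the 2HG-producing NT line was scored as %Activity, normalised to DMSO and no-cell wells, from CellTiter-Glo luminescence after 48 hours' treatment.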
ATXN2 expr inh = ATXN2 expression inhibition; HEK-293 ATXN2-luciferase reporter, luminescence, 24 h; Potency, µM (highest dose often 57 µM), hits mostly inhibitors; 360,000 compounds, 0.72% hits; AID 1745845; also: nearly all actives have a fitted effect of over 55% in size
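ATXN2-luciferase reporter cells (luciferase flanked by upstream and downstream ATXN2 gene portions) were treated 24 h at 37 °C with compounds at up to 57 uM. SteadyGlo luminescence gave expression; GF-AFC fluorescence gave viability.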
HT1080 IDH1KD tx = kills HT-1080 cells with IDH1 knockdown | HT-1080 IDH1 knockdown viability, ATP luminescence, 48 h | Potency, µM (series often up to 46.1 µM), actives largely listed as cytotoxic | 360,000 compounds, 2% hits
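In this qHTS, HT-1080 cells depleted of IDH1 are exposed for 48 h at 37 °C to compound titrations. Toxicity is scored from CellTiter-Glo luminescence, with DMSO as full viability and medium alone as none.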
HepG2 tox-1 = HepG2 cytotoxicity, counter-screen for TGF-b inhibitors; AID 588856; HepG2 CAGA-GFP viability, ATP luminescence, 18 h; 410,000 compounds, 0.76% hits; Potency, µM (highest dose often 46.1 µM), hits mostly cytotoxic
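CellTiter-Glo luminescence gave cytotoxicity after 18 hours at 37 degrees C. The cells were HepG2 CAGA-GFP in 1% FBS DMEM, stimulated with 500 pg/mL TGF-beta after compound addition. %Activity was normalised to no-cell wells (complete cell-killing) and DMSO (no toxicity), and curves were fitted and classified.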
TGFb inhibitor = blocks TGF-b signaling; HepG2 CAGA-GFP TGF-b/SMAD3 reporter, GFP fluorescence, 18 h; TGF-beta stimulated, 500 pg/mL final; Potency, µM (series often up to 46.1 µM), hits mostly inhibitors; 410,000 compounds, 1.2% hits; also: nearly all actives have a fitted effect of over 65% in size
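HEPG2 CAGA-GFP, 1000 cells/well; 2 h settle, 37 C; cpd via pin tool; TGF-b 500 pg/mL final; 18 h, 37 C; GFP imaging ex488/em500-530; %Activity normalised to -TGF-b and +DMSO controls; CRC fit, curve class.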
TGFb confirm = confirmation of TGF-b signaling inhibitors in HepG2 reporter cells; shares compounds with TGFb inhibitor; HepG2 CAGA-GFP TGF-b reporter, GFP fluorescence, 18 h; cells stimulated with TGF-beta, 500 pg/mL; Potency, µM (highest dose often 46.1 µM), most hits filed as inhibitors; 1,600 compounds, 63% hits; also: nearly all actives have a fitted effect of over 65% in size
HepG2 tox-2 = HepG2 cytotoxicity, TGF-b inhibitor counterscreen; 1,600 compounds, 27% hits; Potency, µM (highest dose often 46.1 µM), usual class: inhibitors; HepG2 CAGA-GFP viability, ATP luminescence, 18 h; cells stimulated with TGF-beta, 500 pg/mL; AID 720535; shares compounds with TGFb inhibitor; also: nearly all actives have a fitted effect of over 70% in size
CCL64 TGFb inh = blocks TGF-b signaling in CCL64 reporter cells | shares compounds with TGFb inhibitor | CCL64 CAGA-GFP reporter, TGF-b stimulated, GFP fluorescence, 18 h | Potency, µM (titrated, usually from 46.1 µM), actives largely listed as inhibitors | 1,600 compounds, 41% hits; also: nearly all actives have a fitted effect of over 65% in size
TGFb COP inh = blocks TGF-b signaling in HepG2 COP reporter. shares compounds with TGFb inhibitor. HepG2 COP-GFP TGF-b reporter, GFP fluorescence, 18 h; cells stimulated by added recombinant TGF-beta. Potency, µM (series often up to 46.1 µM), most hits filed as inhibitors. 1,600 compounds, 3% hits; also: nearly all actives have a fitted effect of over 70% in size
Of the large screens only hits and unclear results are named; the others gave an inactive call (follow-up assays come after a bar, where shown); ! = repeats disagree. Calls follow the shape of the dose curve; as a rule, active = well fitted curve in the direction sought with a large enough effect; inconclusive = small, poorly fitted or top-dose-only effect, or another doubt; inactive = no such curve, though single readings can be large; an effect the other way counts as inactive or inconclusive.

CC(C)c1oc(=O)cc2c1[C@@H](O)[C@H]1OC(=O)[C@@]3(C)C[C@@H](O)[C@@H](O)[C@@]2(C)C13 (stereo not given in full)	ATXN viability inconclusive, HT1080-NT tox inconclusive, ATXN2 expr inh inconclusive, HT1080 IDH1KD tx 10.3µM, TGFb inhibitor 8.91µM | TGFb confirm 2.91µM | HepG2 tox-2 inconclusive | CCL64 TGFb inh 5.17µM | TGFb COP inh inactive
O=C1NCN(c2ccccc2)C12CCN(C(c1cc3ccccc3o1)c1nnnn1C1CCCC1)CC2 (stereo not given)	ATXN viability inconclusive, HT1080-NT tox inconclusive, ATXN2 expr inh inconclusive, HT1080 IDH1KD tx inconclusive, TGFb inhibitor inconclusive
C[C@]12CC[C@@H]3c4ccc(O)c(O)c4CC[C@H]3[C@@H]1CC[C@@H]2O	ATXN viability inconclusive, HT1080-NT tox inconclusive, HT1080 IDH1KD tx inconclusive, TGFb inhibitor inconclusive
O=C(CN1CCN(C(=O)CNC(=O)c2ccc(-c3ccccc3)cc2)CC1)Nc1ccccc1Cl	ATXN viability inconclusive, HT1080-NT tox inconclusive, HT1080 IDH1KD tx inconclusive (no result: ATXN2 expr inh)
O=C1NCN(c2ccccc2)C12CCN(C(c1cc3ccccc3o1)c1nnnn1Cc1ccccc1)CC2 (stereo not given)	HT1080-NT tox inconclusive, ATXN2 expr inh inconclusive, HT1080 IDH1KD tx inconclusive, TGFb inhibitor 14.1µM (no result: ATXN viability) | TGFb confirm 20.6µM | HepG2 tox-2 inactive | CCL64 TGFb inh 14.6µM | TGFb COP inh inactive
CC(C)c1ccc2nc3sc(C(=O)N4CCc5ccccc5C4)c(N)c3cc2c1	HT1080-NT tox inconclusive, HT1080 IDH1KD tx inconclusive (no result: ATXN viability)
CCOc1ccc(CCNC(=O)c2cc3c(-c4cccc(OC)c4)nn(C)c3s2)cc1OCC	ATXN viability inconclusive, ATXN2 expr inh inconclusive (no result: HT1080-NT tox, HT1080 IDH1KD tx)
Oc1cc(Cl)cc(Cl)c1Cl	TGFb inhibitor inconclusive
CCC1CN2CCc3cc(OC)c(OC)cc3C2CC1CC1NCCc2c1[nH]c1ccc(O)cc21 (stereo not given)	ATXN viability inconclusive, HT1080-NT tox 0.411µM, ATXN2 expr inh 0.0075µM, HT1080 IDH1KD tx 0.184µM, TGFb inhibitor 0.0891µM | TGFb confirm 0.0184µM | HepG2 tox-2 1.03µM | CCL64 TGFb inh 0.0366µM | TGFb COP inh inactive
CCNC(=O)[C@H]1O[C@@H](n2cnc3c(N)ncnc32)[C@H](O)[C@@H]1O	none
NC1=C(Br)C(=O)c2ccccc2C1=O	ATXN viability inconclusive, HT1080-NT tox 25.9µM, ATXN2 expr inh inconclusive, HT1080 IDH1KD tx 20.6µM, HepG2 tox-1 5.62µM, TGFb inhibitor 5.62µM | TGFb confirm 5.17µM | HepG2 tox-2 8.2µM | CCL64 TGFb inh 9.2µM | TGFb COP inh inconclusive
O=[N+]([O-])c1c(Cl)c(Cl)cc(Cl)c1Cl	none (no result: HT1080-NT tox, HT1080 IDH1KD tx, HepG2 tox-1, TGFb inhibitor)
O=C(NCCN1CCC(n2c(=O)[nH]c3ccccc32)CC1)c1ccc2ccccc2c1	ATXN viability inconclusive, ATXN2 expr inh inconclusive, HT1080 IDH1KD tx inconclusive (no result: HepG2 tox-1, TGFb inhibitor)
COc1ccc2[nH]c3c(c2c1)CCN1C(=O)C(CC(=O)NCc2cccc(C(F)(F)F)c2)C[C@H](C(=O)N2CCCCC2)[C@@]31C (stereo not given in full)	ATXN viability inconclusive, TGFb inhibitor 10µM | TGFb confirm 8.2µM | HepG2 tox-2 inactive | CCL64 TGFb inh 4.61µM | TGFb COP inh inactive
Cc1ccc(N2C(=O)NC(=O)/C(=C\C=C\c3ccco3)C2=O)cc1C	ATXN viability 14.1µM, ATXN2 expr inh 7.94µM, TGFb inhibitor 12.6µM | TGFb confirm 2.59µM | HepG2 tox-2 2.91µM | CCL64 TGFb inh 4.61µM | TGFb COP inh inconclusive
CNC(=O)Nc1ccc(C(=O)N/N=C\C23CC[C@@H](O)CC2(O)CC[C@@H]2[C@@H]3CCC3(C)C(C4=CC(=O)OC4)CCC23O)cc1 (stereo not given in full)	HT1080-NT tox inconclusive, ATXN2 expr inh inconclusive, HT1080 IDH1KD tx inconclusive
CC(C)c1ccc(Cc2cn3cc(-c4cc5ccccc5oc4=O)nc3s2)cc1	ATXN viability inconclusive (no result: HT1080-NT tox, HT1080 IDH1KD tx)
N#Cc1cn(C2OC(CO)C(O)C2O)c2ncnc(N)c12 (stereo not given)	ATXN viability inconclusive, HT1080-NT tox inconclusive, ATXN2 expr inh inconclusive, HT1080 IDH1KD tx 0.206µM, TGFb inhibitor 0.1µM | TGFb confirm 0.231µM | HepG2 tox-2 0.146µM | CCL64 TGFb inh 0.103µM | TGFb COP inh inactive
CC[C@@]1(O)C(=O)OCc2c1cc1n(c2=O)Cc2cc3c(N)cccc3nc2-1	ATXN viability inconclusive, HT1080-NT tox 2.06µM, HT1080 IDH1KD tx 1.3µM, TGFb inhibitor 0.562µM | TGFb confirm 1.16µM | HepG2 tox-2 0.411µM | CCL64 TGFb inh inactive | TGFb COP inh inactive
NC(=O)c1c(Br)n(C2OC(CO)C(O)C2O)c2ncnc(N)c12 (stereo not given)	ATXN viability inconclusive, HT1080-NT tox inconclusive, ATXN2 expr inh 21.2µM, HT1080 IDH1KD tx 7.31µM, TGFb inhibitor 1.41µM | TGFb confirm 2.06µM | HepG2 tox-2 inconclusive | CCL64 TGFb inh inconclusive | TGFb COP inh inactive
CNc1cc(Cl)c2nonc2c1[N+](=O)[O-]	ATXN viability 22.4µM, HT1080-NT tox 3.26µM, ATXN2 expr inh 28.2µM, HT1080 IDH1KD tx 5.8µM, TGFb inhibitor 5.62µM | TGFb confirm 3.26µM | HepG2 tox-2 13µM | CCL64 TGFb inh 2.59µM | TGFb COP inh inconclusive
OCC1OC(n2cnc3cc(Cl)c(Cl)cc32)C(O)C1O (stereo not given)	HT1080-NT tox inconclusive, HT1080 IDH1KD tx inconclusive, TGFb inhibitor inconclusive
NC(=O)c1cn(C2OC(CO)C(O)C2O)c2ncnc(N)c12 (stereo not given)	HT1080-NT tox 0.326µM, ATXN2 expr inh 0.282µM!, HT1080 IDH1KD tx 0.116µM, TGFb inhibitor 0.112µM (no result: ATXN viability) | TGFb confirm 0.092µM | HepG2 tox-2 0.0651µM | CCL64 TGFb inh 0.231µM | TGFb COP inh inactive
CC(=O)c1cn(Cc2ccc(F)cc2)c2ccccc12	TGFb inhibitor inconclusive | TGFb confirm 9.2µM | HepG2 tox-2 4.11µM | CCL64 TGFb inh inactive | TGFb COP inh inactive
